The results in this text go back to PubChem BioAssay AID2314 (National Center for Advancing Translational Sciences (NCATS), 2010).

“And” between values parts separate entries of the source, which are not always exact repeats. Identical values can stand only once. Among all 300,000 compounds or so, about 37,000 (12%) were called active. The entries come from a sample that favours actives as a whole. Values without a mark were called inactive. Rule as the data show it: active = max response mostly above about 13% (no sharp cut-off); inactive = mostly below about 14%.

The assay can be described thus: Cycloheximide Counterscreen for Small Molecule Inhibitors of Shiga Toxin. Also: read at 38.3 µM for the half of the compounds with a filed dose; 0% is about no effect. As to conditions: cell reporter, cycloheximide protein synthesis inhibition counterscreen; hits give high values.
As to `CCOC(=O)[C@@H]1[C@H]2COc3cc(OC)ccc3[C@@H]2N2C(=O)N(c3cccc(C)c3)C(=O)[C@@]12C`, the max response was -1.45%.

For `CCC(C)NC(=O)CCCc1ccccc1` (stereo not given), the max response is 27.2% (active).

Turning to `S=C(Nc1cccc(Cl)c1)Nc1ccc2c(c1)OCCO2`, the max response is 42.2% (active).

As to `Cc1ccc2c(CC(=O)NCc3cccs3)coc2c1`, the max response was 29.3% (active).

Consider `O=C(Nc1cccc(Cl)c1)c1cc(S(=O)(=O)N2CCCCC2)c[nH]1`, for which the max response was 1.01%.

Regarding `CCOc1ccc(C(C)=O)cc1COC(=O)c1cnc(Cl)c(Cl)c1`, the max response was -0.208%.

For the compound `Cn1c(CC(=O)Nc2ccc(F)cc2)nnc1SCC(=O)NC1CCCCC1`, the max response was -1.89%.

On to `CC(=O)c1ccc(NC(=O)c2ccc3c(Cl)c4c(nc3c2)CCCC4)cc1`, for which the max response was -0.107%.

Regarding `O=C(Nc1ccc(Br)cn1)c1ccc([N+](=O)[O-])cc1Cl`, the max response was 51.7% (active).

Regarding `O=[N+]([O-])C(=c1ccc2c(c1)N1C3=C(CCCC3)CC3CCCCC31N=2)[N+](=O)[O-]` (stereo not given), the max response was 6.06%.

`CC(C)c1c(C(=O)N/N=C/c2ccc(-c3ccccc3)cc2)nnn1-c1nonc1N`: the max response is -10.6%.

Consider `COc1ccc(NC(=O)Nc2ccc3nsnc3c2)cc1`, for which the max response is 49.2% (active).

Consider `O=C(O)CCCc1ccccc1`, for which the max response is -4.62% and -1.89%.

`c1ccc2c(c1)CSc1sccc1C2=C1CCNCC1`: the max response is -3.55%.

For `CC1CCN(C2=NC(=O)/C(=C/c3ccc(O)cc3)S2)CC1`, the max response is 31.9% (active).

For `O=c1c2ccccc2[nH]c(=S)n1CCN1CCC(=C(c2ccc(F)cc2)c2ccc(F)cc2)CC1`, the max response is -1.14%.

With `c1ccc(-c2ccc(OCCN3CCOCC3)cc2)cc1`, the max response was 47.6% (active).

`COc1ccc(S(=O)(=O)N2CCCCCC2)cc1C(=O)OCC(=O)Nc1cc(C)on1`: the max response is -1.32%.

For `CCN1CCC2(CC1)N=C(c1ccc(F)cc1)C(=S)N2C(=O)c1ccc(C)cc1`, the max response was -0.381%.

In the case of `Cc1c(NS(=O)(=O)c2ccc(NC3CCCC3)c([N+](=O)[O-])c2)c(=O)n(-c2ccccc2)n1C`, the max response was -1.22%.

As for `COc1ccc(CNC(=O)COC(=O)/C=C/c2ccc(S(=O)(=O)N3CCOCC3)cc2)cc1`, the max response is 9.31%.

On to `Cn1c(CNC(=O)C(C)(C)C)nc2ccccc21`, for which the max response was -0.534%.

With `CCOc1ccc(-n2c(SCC(=O)OC)nc3sc4c(c3c2=O)CCN(C)C4)cc1`, the max response is -9.49%.

On to `CCSc1ncc(Cl)c(C(=O)Nc2cc(C)ccc2C)n1`, for which the max response was -0.976%.

For `CC(=O)Oc1ccccc1C(=O)Nc1ncc([N+](=O)[O-])s1`, the max response is 29.9% (active).

`CC(Sc1nc(-c2ccccc2)cc(C(F)(F)F)n1)C(=O)Nc1ccc2c(c1)OCO2` (stereo not given): the max response is -1.84%.

Regarding `O=C1Nc2ccccc2C12Nc1ccccc1S2` (stereo not given), the max response was 33.2% (active).

As for `COc1ccc(Br)cc1CN(C)CC(=O)Nc1cc([N+](=O)[O-])ccc1OC`, the max response was -1.88%.

Regarding `Cc1nc2ccc(N3CCN(C)CC3)cc2nc1C`, the max response is 40.7% (active).

In the case of `Cc1cccc(NC(=O)Nc2ccc3c(c2)OCO3)n1`, the max response is 45.7% (active).

Regarding `CCOC(=O)C1CCN(c2ncnc3c2c(-c2ccccc2)cn3-c2ccc(C)cc2)CC1`, the max response was 1.88%.

As to `CCCN(CCC)c1nc2c(C)cccn2c(=O)c1/C=C1/SC(=S)N(Cc2ccco2)C1=O`, the max response is 3.29%.

As to `CCCn1c(C2CCCN2c2nc(-c3ccc(C)cc3)cs2)nc2cc(Cl)c(N3CCCCC3)cc21` (stereo not given), the max response was 2.93%.

As to `COc1ccccc1-c1cc(C(=O)N2CCCCC2)no1`, the max response was 59.2% (active).

For the compound `O=c1[nH]c(CN2CCOCC2)nc2scc(-c3ccccc3)c12`, the max response is 9.91%.

Turning to `O=C(CCCCCNC(=O)c1ccccc1)N/N=C/c1ccccc1`, the max response is 13.5%.

For the compound `N#Cc1ccc(OCc2nnc(-c3ccc([N+](=O)[O-])cc3)o2)cc1`, the max response was -2.49%.

Take `O=S(=O)(NCC1CN(S(=O)(=O)c2ccc3c(c2)OCCO3)C1)c1c(F)cccc1F`: the max response was -7.82%.

Regarding `O=C(Cn1cnc([N+](=O)[O-])n1)NCCc1ccccc1`, the max response is 6.14%.

As for `Cc1ccc2oc(=O)c3cnn(CC(=O)N4CCCCCC4)c3c2c1`, the max response is -10.3%.

Regarding `Cc1cccc(NC(=O)c2ccc([N+](=O)[O-])o2)c1`, the max response was 29.4% (active).

Take `COc1ccc(NC(=O)C2CCN(S(=O)(=O)c3ccc4[nH]c(=O)oc4c3)CC2)c(OC)c1`: the max response is -1.11%.

Regarding `COCc1ccc(CN2CCC(Oc3ccc(C(=O)NCc4ccccn4)cc3)CC2)o1`, the max response is 17.2%.

Consider `O=C(N/N=C/c1ccc([N+](=O)[O-])cc1)c1c[nH]c2ccccc12`, for which the max response is 26.3% (active).

On to `O=C(O)C1CCCCC1C(=O)N1CCN(S(=O)(=O)c2ccc(F)cc2)CC1` (stereo not given), for which the max response is -2.39%.

Regarding `COc1ccc(N2CC(C(=O)N[C@@H](C)C(=O)N3CCCCC3)CC2=O)cc1` (stereo not given in full), the max response is -0.721%.

Take `COCCN1C(=O)C(=O)/C(=C(/O)c2ccc(S(=O)(=O)N3CCOCC3)cc2)C1c1ccc(OC)c(OC)c1` (stereo not given): the max response is -0.449%.

Take `C=CCn1c(=O)c(C(=O)NCc2ccc3c(c2)OCO3)c(O)c2ccccc21`: the max response was -4.21%.

Take `CCC1C(=O)NCCN1C(=O)c1ccc2nc(Cc3ccc(OC)cc3)oc2c1` (stereo not given): the max response was 16.3%.

Turning to `CCCn1nnc(NC(=O)COc2ccc(CC)cc2)n1`, the max response is 3.91%.

Take `Cc1ccc(S(=O)(=O)CC(=O)Nc2nnc(C)s2)cc1`: the max response is -6.45%.

With `Cc1ccc(NC(=O)C2CCN(S(=O)(=O)c3ccc4c(c3)NC(=O)CO4)CC2)cc1C`, the max response is 1.16%.

`O=C(Nc1ccc(NC(=O)c2cccs2)cc1)c1ccc2ccccc2c1`: the max response was 21.9%.

Consider `COc1ccc(/C=N/N=C/c2c[nH]c(=O)c(C#N)c2Nc2ccccc2)cc1`, for which the max response is -2.7%.

Regarding `O=C(COC(=O)c1ccc(N2CCCC2=O)cc1)c1ccc(OC(F)F)cc1`, the max response is 2.45%.

With `Cc1cc(C)n2nc(SCC(=O)NC(=O)NCc3ccco3)nc2n1`, the max response was 3.86%.

Turning to `Cc1nonc1C(=O)N/N=C/c1ccc(O)cc1`, the max response was 37.3% (active).

With `CC(=O)n1cc([C@H]2C=C(C(=O)N3CCOCC3)O[C@@H](OCc3ccc(CO)cc3)C2)c2ccccc21`, the max response was -0.396%.

On to `CC1CCCC(C)N1/N=C/c1ccccc1OC(F)F` (stereo not given), for which the max response is 7.52%.

Consider `Cc1nc(C)c(C(=O)Nc2cccc(C)c2C)o1`, for which the max response was -2.15%.

`CC(C)=C(NC(=O)c1ccco1)C(=O)NCCc1nc2ccccc2[nH]1`: the max response is -2.53%.

With `COc1cc(S(=O)(=O)N2CCOCC2)ccc1NC(=O)COc1ccc(N(C)S(=O)(=O)c2ccc(C)cc2)cc1`, the max response is -7.22%.

As to `Cc1n[nH]c(C)c1S(=O)(=O)N1CCCC(C(=O)Nc2ccc(Br)cc2)C1` (stereo not given), the max response is -4.38%.

Take `CC(NC(=S)Nc1ccccc1)C1COc2ccccc2O1` (stereo not given): the max response was -3.29%.

Consider `Cc1ccc(NC(=O)CN(C)CC(=O)Nc2cccc(F)c2)cc1[N+](=O)[O-]`, for which the max response is -3.93%.

Turning to `O=C(Nc1ccccc1)Nc1nnc(COc2ccccc2F)s1`, the max response is 0.805%.

Take `O=S(=O)(Nc1cccc2cccnc12)c1cccc2cccnc12`: the max response is -4.18%.

With `Cc1nn(-c2ccccc2)c(Cl)c1/C=C/C(=O)c1ccc(O)cc1`, the max response was 17% (active).

For the compound `CCOc1ccc(-n2c(SCC(N)=O)nnc2-c2ccco2)cc1`, the max response is -1.88%.

Regarding `NC(=O)CC(NC(=O)Cc1ccc(Br)cc1)c1ccc(NC2CC3CCC2C3)c([N+](=O)[O-])c1` (stereo not given), the max response is 8.14%.

In the case of `CC(NCc1ccccc1OC1CCCC1)c1ccccc1` (stereo not given), the max response was -1.87%.

With `COc1cccc(N(CC(=O)NCc2ccccc2)C(=O)CCC(=O)Nc2nccs2)c1`, the max response was -5.29%.

In the case of `O=[N+]([O-])c1ccc(NC(=S)N2CCN(c3ccccn3)CC2)cc1`, the max response is -3.35%.

As for `COc1ccc(-c2cc(=O)oc3cc(OCC(=O)N[C@@H](Cc4c[nH]c5ccccc45)C(=O)O)ccc23)cc1`, the max response was 0.573%.

Turning to `Nc1[nH]c(=S)nc2nc(-c3ccccc3)c(-c3ccccc3)nc12`, the max response was -2.36%.

For `N#Cc1ccc(CSc2nnc3ccccn23)cc1`, the max response is 5.39%.

Consider `Cc1ccc(C(=O)CSc2ccccc2C(=O)O)cc1`, for which the max response is 20.8% (active).

Take `CCn1c(-c2cc(OC)ccc2OC)csc1=Nc1c(C)n(C)n(-c2ccccc2)c1=O`: the max response is -0.97%.

`COC(=O)C(C)n1cnc2c(nnn2-c2cccc(Cl)c2)c1=O` (stereo not given): the max response is -1.58%.

On to `O=c1[nH]c(SCc2ccccc2)nnc1-c1ccccc1`, for which the max response was 11% (active).

`Cc1cccc(C(=O)NCCCN2CCCC2=O)c1`: the max response was -1.36%.

Take `O=C(CC1C(=O)NCCN1C(=O)c1ccc([N+](=O)[O-])cc1)Nc1cccc(Cl)c1` (stereo not given): the max response was 5.86%.

`CC1CCC2(CC1)NC(=O)N(Cc1nnc(-c3cccs3)o1)C2=O` (stereo not given): the max response is 7.72%.

Consider `COc1ccc(OCC(=O)Nc2cc(C)c(Cl)cc2OC)c([N+](=O)[O-])c1`, for which the max response was 13.9% (active).

For `CC(=O)O[C@H]1c2ccccc2-c2ccccc2[C@@H]1OC(C)=O`, the max response is 0.95%.

For the compound `C=CCNC(=O)c1cc2nc(C3CC3)cc(C(F)F)n2n1`, the max response is 11.1%.

In the case of `Cc1ccc(OCc2n[nH]c(=S)n2-c2ccccc2)cc1`, the max response is -8.01%.

With `COC(=O)/C(NC(C)=O)=C(\C)c1ccc(Cl)cc1`, the max response is 1.02%.

Take `CCOc1ccc(OCc2cccc(C(=O)N(CC)CC)c2)cc1`: the max response is 47.9% (active).

Consider `Cc1nc2c(c(=O)n1Cc1ccco1)c1nc3ccccc3nc1n2Cc1ccccc1`, for which the max response is -2.66%.

As for `Cc1ccc2c(c1)N(CC(=O)N1CCC(C)CC1)C(=O)c1cccnc1O2`, the max response was -1.05%.

With `Clc1cccc(Cl)c1OCCOCCNCc1ccccc1`, the max response is 1.5%.

For the compound `O=C(Nc1cc(C(=O)Nc2ccc(S(=O)(=O)O)cc2)cc(C(=O)Nc2ccc(S(=O)(=O)O)cc2)c1)Nc1cc(C(=O)Nc2ccc(S(=O)(=O)O)cc2)cc(C(=O)Nc2ccc(S(=O)(=O)O)cc2)c1`, the max response was -6.6%.

As to `CCOC(=O)CN1C(=O)C(=O)c2cc(C)ccc21`, the max response is -1.86%.

`COc1ccc2c(C)c(CCC(=O)NC3CC3)c(=O)oc2c1C`: the max response was 9.57%.

Regarding `CCOc1ccc(NC(=O)Nc2ccc(N(C)C(C)=O)cc2)cc1`, the max response is -1.58%.

For `O=C(Cc1c(O)c2ccccc2[nH]c1=O)NCc1ccccc1`, the max response was -2.53%.

In the case of `CCOC(=O)c1nnn(-c2nonc2-n2cccc2)c1CN1CCC(C(=O)OCC)CC1`, the max response was -2.67%.

On to `COc1ccc(/C=N/NS(=O)(=O)c2ccc(NC(C)=O)cc2)cc1`, for which the max response is -2.62%.

`O=C(Cc1ccc(Cl)c(Cl)c1)Nc1ccc(SC(F)F)cc1`: the max response was 32.1% (active).
